Our source for the % cells with GFP-LC3 spots and toxicity values is PubChem BioAssay AID463193 (University of Pittsburgh Molecular Library Screening Center, 2010).

In all, about 190,000 compounds went through this assay and about 1,900 (1%) were called active. This is one part of a sample in which actives are shown more often than they occur.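 How the source made its calls: active means percentage of spot-positive cells more than 3 SD above its plate mean, without a fluorescence outlier flag or 80% toxicity; inconclusive means no clear call, values can overlap the other calls; inactive means the rest.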

A short description of this assay: autophagy modulators in MEF cells, primary screen, imaging, high-content, MEF GFP-LC3 (AID 463193).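 On % cells with GFP-LC3 spots: spot-positive cell cutoff set from DMSO-treated cells.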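 On toxicity: cell loss after 18 h compound exposure.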 The conditions noted are these: MEF GFP-LC3 puncta imaging, at 10 µM; % cells with GFP-LC3 spots: stronger effect = higher value; toxicity: measured here: cell loss, nuclei count.
On to `Cc1ccc(-n2c(C)cc(/C=N/Nc3ccc([N+](=O)[O-])cn3)c2C)c(C)c1`, for which the % cells with GFP-LC3 spots is 52% (active) and the toxicity is -31.7%.

Consider `CCOc1ccc(/C=N/NC(N)=S)cc1`, for which the % cells with GFP-LC3 spots is 19.6% (active) and the toxicity was determined as 21.8%.

Take `COc1ccc(Nc2nc(-c3ccccc3)cs2)cc1`: the % cells with GFP-LC3 spots is 11.9% (inactive) and the toxicity worked out at -34.3%.

Take `Cc1ccc(Nc2nnc(SCc3ccccc3)s2)cc1`: the % cells with GFP-LC3 spots was 12.4% (inactive) and the toxicity is -2.65%.

In the case of `COc1ccc(OC)c(NC(=S)N2CCc3ccccc3C2)c1`, the % cells with GFP-LC3 spots is 1.08% (inactive) and the toxicity is -17.2%.

Turning to `CCN1C(=O)/C(=C2/Sc3ccccc3N2CCCS(=O)(=O)O)SC1=S`, the % cells with GFP-LC3 spots was 1.02% (inactive) and the toxicity was -10.6%.

In the case of `CN(c1ccc2nc3ccccc3c(=O)n2n1)C1CCCCC1`, the % cells with GFP-LC3 spots was 14.8% (inactive) and the toxicity is 11.6%.

In the case of `O=C(CSc1nc2ccccc2[nH]1)c1cccs1`, the % cells with GFP-LC3 spots was 0.463% (inactive) and the toxicity was determined as 5.37%.

As for `CCOC(=O)C1=C(C)OC(N)=C(C#N)C1c1cncc(-c2ccc(F)cc2)c1` (configuration not stated), the % cells with GFP-LC3 spots is 6.18% (inactive) and the toxicity came out at 10.5%.

For the compound `N#C/C(=C(/O)Cc1cccc2ccccc12)c1nc2ccccc2s1`, the % cells with GFP-LC3 spots is 0.484% (inactive) and the toxicity was -0.84%.

Turning to `CCOCCCNC(=O)C(NC(=O)c1ccc(=O)[nH]c1)c1ccc(Cl)cc1` (configuration not stated), the % cells with GFP-LC3 spots is 28% (active) and the toxicity turned out to be 44.6%.

With `O=c1c2ccccc2nnn1CSc1nnnn1-c1ccccc1`, the % cells with GFP-LC3 spots is 7.02% (inactive) and the toxicity was 5.05%.

Turning to `COc1ccc(CN2CCCC(C(=O)c3ccc(Cl)cc3)C2)cc1Cn1cncn1` (configuration not stated), the % cells with GFP-LC3 spots is 0.149% (inactive) and the toxicity is -9.01%.

In the case of `CCOC(=O)CSc1nc2c(sc(=S)n2CCc2ccccc2)c(=O)n1Cc1ccco1`, the % cells with GFP-LC3 spots is 25.9% (inactive) and the toxicity is 36.2%.

As for `OC(CNCC1CCCO1)Cn1c2ccc(Br)cc2c2cc(Br)ccc21` (configuration not stated), the % cells with GFP-LC3 spots is 7.36% (active) and the toxicity is 47%.

`CCNC(=S)N(CCc1c(C)[nH]c2ccc(C)cc12)Cc1ccco1`: the % cells with GFP-LC3 spots was 19.1% (active) and the toxicity was 0.117%.

Take `COc1ccc(-c2cc(C(F)(F)F)nc(SCCC(=O)NCc3ccco3)n2)cc1`: the % cells with GFP-LC3 spots is 14.8% (inactive) and the toxicity was 0.225%.

On to `O=C(O)CS/C(=C\c1ccc(F)cc1)c1nc2ccccc2s1`, for which the % cells with GFP-LC3 spots is 5.4% (inactive) and the toxicity amounted to -6.27%.

With `O=C(N/N=C/c1ccc(Br)o1)c1cncc(Br)c1`, the % cells with GFP-LC3 spots is 33.5% (inactive) and the toxicity turned out to be -0.407%.

As for `O=C(O)CCN(Cc1ccccc1)S(=O)(=O)c1c(Cl)cccc1Cl`, the % cells with GFP-LC3 spots was 1% (inactive) and the toxicity is 7.07%.

Turning to `CC1=CC(C)(C)Nc2ccc(OC(=O)CN3C(=O)C4CCCCC4C3=O)cc21` (configuration not stated), the % cells with GFP-LC3 spots was 8.28% (inactive) and the toxicity worked out at 24.4%.

As for `COc1cccc(C(=O)Nc2ccc(N3CCCC3)cc2)c1`, the % cells with GFP-LC3 spots is 41.2% (active) and the toxicity was 21.3%.

As for `COc1ccccc1C1CC(=O)n2c(nc(-c3ccccc3)c2-c2ccccc2)S1` (configuration not stated), the % cells with GFP-LC3 spots was 3.32% (inactive) and the toxicity amounted to 1.28%.

As for `COc1cccc(NC(=O)C(C)Oc2ccccc2)c1` (configuration not stated), the % cells with GFP-LC3 spots is 5.6% (inactive) and the toxicity is 4.79%.

As for `O=C(Cc1ccc(Cl)cc1)NCc1nc(-c2ccccc2)no1`, the % cells with GFP-LC3 spots was 1.76% (inactive) and the toxicity turned out to be 18%.

With `Cc1cccc(COc2ccccc2/C=N/Nc2ccc([N+](=O)[O-])cc2)c1`, the % cells with GFP-LC3 spots was 1.93% (inactive) and the toxicity was 8.3%.

Take `COc1ccc(-n2ncc3c(N4CCc5ccccc54)ncnc32)cc1`: the % cells with GFP-LC3 spots was 10.6% (active) and the toxicity was 12.2%.

With `CCN1CCN(C(=O)c2ccc(CN(c3ccc(C)c(C)c3)S(C)(=O)=O)cc2)CC1`, the % cells with GFP-LC3 spots is 5.04% (inactive) and the toxicity is -26.7%.

On to `CCC(=O)/C=C1\Sc2ccccc2N1CC`, for which the % cells with GFP-LC3 spots was 7.46% (inactive) and the toxicity worked out at -11.3%.

As to `CCc1nnc(NS(=O)(=O)c2ccc(NS(=O)(=O)c3ccccc3)cc2)s1`, the % cells with GFP-LC3 spots was 1.63% (inactive) and the toxicity is 20.8%.

Turning to `CN(C)CCNC(=O)Cc1ccc([N+](=O)[O-])cc1`, the % cells with GFP-LC3 spots is 4.19% (inactive) and the toxicity stood at 2.43%.

For `CCc1nnc(NS(=O)(=O)c2ccc(NC(=S)NC(=O)/C=C/c3cccs3)cc2)s1`, the % cells with GFP-LC3 spots was 5.75% (active) and the toxicity was 7.01%.

Take `CC(=O)N/N=C(\C)c1ccc(Br)cc1Br`: the % cells with GFP-LC3 spots is 20.7% (inactive) and the toxicity is 2.43%.

For the compound `Cc1ccccc1Cn1nc(C)c(NC(=O)C(F)(F)F)c1C`, the % cells with GFP-LC3 spots was 25.2% (inactive) and the toxicity stood at -15.5%.

Take `N#C/C(=C/c1ccc(N2CCCCC2)o1)C(=O)NCCc1c[nH]c2ccccc12`: the % cells with GFP-LC3 spots is 95% (active) and the toxicity is -16.4%.

As for `COc1ccc(C(=O)OCC(=O)NCC2CCCO2)cc1[N+](=O)[O-]` (configuration not stated), the % cells with GFP-LC3 spots is 3.86% (inactive) and the toxicity worked out at 1.61%.

For `CC(Nc1nc(N2CCOCC2)nc2ccccc12)c1ccccc1` (configuration not stated), the % cells with GFP-LC3 spots was 0.846% (inactive) and the toxicity is 11.2%.

For `O=C(c1ccc(F)cc1)n1cc(C(=S)N2CCOCC2)c2ccccc21`, the % cells with GFP-LC3 spots is 8.35% (inactive) and the toxicity was -13.5%.

On to `O=C(N/N=C/c1coc2ccccc2c1=O)c1cc2ccccc2o1`, for which the % cells with GFP-LC3 spots was 23.9% (inactive) and the toxicity was 5.54%.

With `CCCC(=O)n1nc(-c2ccccc2)nc1N`, the % cells with GFP-LC3 spots is 10.8% (inactive) and the toxicity was -5.17%.

Regarding `Cc1cccc(N=C2NC(=O)/C(=C/c3cn(C)c4ccccc34)S2)c1`, the % cells with GFP-LC3 spots was 2.55% (inactive) and the toxicity is 4.32%.
